# Luc counter: blocks Kinase-Glo luciferase, a counter-screen artifact; Potency, µM (series often up to 38.3 µM), for the others: at the highest dose activity change, negative = inhibition, actives largely listed as inhibitors; 0.28% of 200,000 active; Kinase-Glo luciferase, ATP luminescence, 8 min; Q27757; active = well fitted inhibition curve with a large enough effect; inconclusive = small, poorly fitted or top-dose-only effect; also: potency is read from the fitted curve at half-maximal effect; nearly all actives have a fitted effect of over 60% in size
#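 Compound is pinned into ATP-containing buffer (10 uM ATP, imidazole pH 7.2, 7 mM MgCl2). Kinase-Glo luciferase reagent is then added. Light output is recorded following an 8-min room-temperature incubation.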
# ALDH1A1 block: ALDH1A1 (human) enzyme inhibition | 7.3% of 220,000 active | P00352 | Potency, µM (series often up to 75.3 µM), without a hit: top-dose activity, negative = inhibition, usual class: inhibitors | Purified ALDH1A1, NADH fluorescence, propionaldehyde substrate;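 also: potency is read from the fitted curve at half-maximal effect; plate controls were no enzyme wells and a reference inhibitor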
# Lamin A splicing: LMNA splicing modulation. HeLa LMNA splicing GFP/RFP minigene ratio, 48 h. Potency, µM (titrated, usually from 46.1 µM), inactives show at the top dose ratio change, negative = inhibition, usual class: inhibitors. 0.01% of 200,000 active; active = well fitted inhibition curve with a large enough effect in the signal ratio, with a control signal flat, not every such curve was filed as active; inconclusive = small, poorly fitted or top-dose-only effect, or effect the other way, or a change in a side signal; the % refers to the signal ratio; also: potency is read from the fitted curve at half-maximal effect
#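 S3 HeLa cells stably expressing lamin A-EGFP splicing minigene plus DsRed2, 600 cells/well, 48 h compound exposure at 37C. Laser-scanning cytometry; analysed as GFP (500-530 nm)/RFP (575-640 nm) total intensity ratio; 0.5% DMSO vehicle.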
# HPGD inh: HPGD (human) dehydrogenase inhibition; purified HPGD, NADH fluorescence kinetic, PGE2 substrate; Potency, µM, without a hit: top-dose activity change, negative = inhibition, hits mostly inhibitors; 4.3% of 150,000 active; also: potency is read from the fitted curve at half-maximal effect
# Target sequence (P15428 whole entry, looked up): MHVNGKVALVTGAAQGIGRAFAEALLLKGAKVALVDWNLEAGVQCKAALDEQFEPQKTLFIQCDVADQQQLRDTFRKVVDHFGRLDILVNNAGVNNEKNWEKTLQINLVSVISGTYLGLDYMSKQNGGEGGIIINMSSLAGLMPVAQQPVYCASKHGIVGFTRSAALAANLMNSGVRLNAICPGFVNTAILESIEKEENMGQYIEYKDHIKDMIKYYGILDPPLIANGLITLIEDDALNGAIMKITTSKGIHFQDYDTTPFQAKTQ
#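 NADH formation kinetics: reaction with 30 uM PGE2 and 1 mM NAD+ (final), 20 nM enzyme, Tris-HCl pH 8 with Tween 20, after 15 min compound preincubation at room temperature. Fluorescence change, last versus first of five reads.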
# IMPase inh: membrane-permeable compound that blocks inositol monophosphatase; AID 901; CHO-M1 cells, IP1 accumulation, HTRF TR-FRET ratio; P97697; 120,000 tested, under 10 active; inhibition (IP1 accumulation), % at 46.1 µM; active = well fitted curve in the direction sought with a large enough effect in the signal ratio, not every such curve was filed as active; inconclusive = small, poorly fitted or top-dose-only effect, or a change in a side signal; inactive = no such curve, though single readings can be large or run the other way; the % refers to the signal ratio;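 also: cells stimulated with carbachol in lithium chloride buffer; plate controls were DMSO basal wells for no effect and reference inhibitor wells for full effect; higher means more IMPase inhibition seen as more IP1 and lower FRET ratio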
# Target sequence (P97697 whole entry, looked up): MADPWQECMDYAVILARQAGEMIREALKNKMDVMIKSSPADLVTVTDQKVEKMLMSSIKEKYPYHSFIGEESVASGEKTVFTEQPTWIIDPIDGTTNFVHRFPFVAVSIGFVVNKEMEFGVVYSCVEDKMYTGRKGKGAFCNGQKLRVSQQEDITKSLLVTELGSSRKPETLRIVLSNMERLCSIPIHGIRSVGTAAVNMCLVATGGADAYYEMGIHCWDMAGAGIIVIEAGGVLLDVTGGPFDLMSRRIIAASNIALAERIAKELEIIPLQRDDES
#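 The IP-One HTRF competitive assay in carbachol-stimulated CHO-M1 cells quantifies cellular IP1. Compounds spanned up to 46 uM final, and activity is expressed as AC50 from concentration-response fits of the ratio and donor data.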
# PNC assembly inh: blocks assembly of the perinucleolar compartment. PC3M PTB-GFP, PNC prevalence imaging, 16 h; active compounds read low. 3.1% of 140,000 active. activity change (PNC), negative = inhibition, % at 10 µM;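 active = readout at or below -70, meaning at least 70% loss of cells showing the perinucleolar compartment, a nuclear body marking cancer cells; inconclusive = readout between -30 and a set limit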;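 also: plate controls were DMSO wells for no effect and camptothecin positive control wells for full effect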
#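 Compounds are pinned in duplicate onto adhered PC3M cells stably expressing GFP-tagged PTB and incubated 16 h at 37 C. Cells are then fixed, nuclei stained with Hoechst, and PNC-positive cells counted.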
# An asterisk follows results filed as active; ? = inconclusive; nt = no result given; [ ] = remark or other dose. In the library only some 10% were active in any assay of this set; here they are far more common. Unless noted, calls follow the shape of the dose curve; as a rule, active = well fitted inhibition curve with a large enough effect (not every such curve was filed as active); inconclusive = small, poorly fitted or top-dose-only effect, or another doubt; inactive = no such curve, though single readings can be large or run the other way. Unless noted, % is scaled to controls: 0 for no effect and ±100 for the full control effect.
SMILES,Luc counter,ALDH1A1 block,Lamin A splicing,HPGD inh,IMPase inh,PNC assembly inh
Cc1ccc(CCNC(=O)CN2N=C(c3ccc(C)cc3)CCC2=O)cc1,nt,nt,-4%[46 µM],nt,nt,nt
C=C(C(=O)C(C)(C)O)C(O)c1ccc([N+](=O)[O-])cc1 (centres undefined),-2%,?,nt,25µM*,nt,nt
Cc1oc2cc(O)cc(O)c2c(=O)c1-c1ccc2c(c1)OCCCO2,-4%,16µM*,?,-29%,0,7
COc1ccc(N2CSC3=C(C#N)C(c4cc(OC)c(OC)cc4OC)CC(=O)N3C2)c(OC)c1 (centres undefined),-2%,8.9µM*,6%,10µM*,-3,17
COc1ccccc1C(=O)Nc1ccc2nc(SCCOc3ccccc3C)sc2c1,nt,nt,22%[46 µM],nt,nt,nt
CC(C)Cc1ccc(S(=O)(=O)Nc2cc3c(cc2N2CCOCC2)n(C)c(=O)c(=O)n3C)cc1,nt,nt,20%[46 µM],nt,nt,nt
O=C(CCc1nc(-c2ccccc2F)no1)Nc1cccc(C(F)(F)F)c1,nt,nt,nt,nt,13,nt
CCc1ccc(C(=O)CSc2n[nH]c(-c3ccncc3)n2)cc1,0%,?,?,11µM*,0,9
CC(=C\C(=O)O)/C(=C/c1ccc(C)o1)C(=O)O,8%,22µM*,-3%,-19%,nt,-2
c1ccc(-c2nc(-c3cccc4ccccc34)c(Nc3ccc4ccccc4c3)o2)cc1,1%,?,nt,-7%,nt,nt
COc1ccc(Cl)cc1NC(=O)CSc1nc(=O)n(Cc2ccco2)c2c1CCC2,nt,nt,-7%[46 µM],nt,nt,nt
Cc1cccc(OCC(=O)N2CCOCC2)c1,-5%,-1%,4%,-9%,nt,40
C=CCOC(=O)C1=C(C)N=C2SCCC(=O)N2C1c1ccc(OC(=O)c2ccco2)cc1 (centres undefined),-2%,20µM*,2%,-24%,-5,-127*
COc1ccc(-c2nn(-c3ccccc3)cc2C2NC(=O)NC(C)=C2C(=O)OC(C)C)cc1Cl (centres undefined),nt,nt,nt,nt,7,nt
O=C(NCCc1ccccc1Cl)c1sc2ncccc2c1-n1cccc1,nt,nt,-1%[46 µM],nt,nt,nt
CCCCNC(=S)Nc1cccc(C(C)=O)c1,-3%,5%,-3%,32µM*,nt,?
Cc1ccc(NC(=O)NC2=N/C(=C(/C#N)C(=O)N3CCCC3)c3ccccc32)cc1,-2%,0.63µM*,10%,-21%,1,43
COc1ccc(N2CCN(S(=O)(=O)c3ccc4c(c3)C(C(C)C)C(=O)N4)CC2)cc1 (centres undefined),nt,nt,3%[46 µM],nt,nt,nt
COc1ccc(C(=O)CCN2CCN(c3ccccc3F)CC2)cc1,-1%,0.13µM*,nt,nt,nt,nt
O=C(Nc1ccccc1)c1cccc(N2C(=O)CCC2=O)c1,5%,?,-3%,5%,-3,?
CCOC(=O)Cn1nnnc1C(CC)N(Cc1cc2ccc(C)cc2[nH]c1=O)C1CCCC1 (centres undefined),17%,20µM*,-7%,-16%,1,-20
CCOc1cccc(/C=N/NS(=O)(=O)c2ccc(C)c([N+](=O)[O-])c2)c1O,6%,4µM*,-12%[46 µM],nt,nt,nt
Cc1ccccc1CN1C(=O)c2ccccc2S(=O)c2ccc(C(=O)NCc3ccc(Cl)cc3)cc21 (centres undefined),nt,nt,5%[46 µM],nt,nt,nt
O=C(/C=C/c1ccc(Cl)cc1)c1cccnc1,1%,-12%,?,-13%,8,-1
Cc1ccc(NC(=O)Cn2cc(S(=O)(=O)N3CCN(c4ccccc4F)CC3)c3ccccc3c2=O)cc1F,nt,nt,nt,nt,-7,nt
SMILES,Luc counter,ALDH1A1 block,Lamin A splicing,HPGD inh,IMPase inh,PNC assembly inh
COc1ccccc1Nc1nc(C)cs1,-3%,18µM*,3%,-16%,-10,?
O=C(NCc1ccccc1)NC1COc2ccccc2C1 (centres undefined),nt,nt,3%[46 µM],nt,nt,nt
CN(C)c1ccc(C(=S)N2CCN(c3ccccc3)CC2)cc1,-2%,13µM*,?,-9%,6,9
COc1ccccc1NC(=O)CCn1cnc2ccccc2c1=O,nt,nt,8%[46 µM],nt,nt,nt
CCOc1ccc(/C=C/C2=Cc3c(sc(NC(=O)CSc4n[nH]c(N)n4)c3C#N)C(C)(C)C2)cc1,-5%,25µM*,?,?,4,13
CC1(C)CC(=O)C(C(c2cccc([N+](=O)[O-])c2)C2C(=O)CC(C)(C)CC2=O)C(=O)C1,1%,-6%,7%,1%,nt,?

# Source: PubChem
